This is a sample that favours compounds with a hit; in the whole collection about 2.4% have one here.
D2 PAM-1 = Beta-Arrestin HTS for Positive Allosteric Modulators of the Human D2 Dopamine Receptor: Potentiators; DiscoveRx D2 beta-arrestin cells, luminescence, 90 min; 100% = 57 uM dopamine signal; 360,000 compounds, 0.23% hits; potentiation, % (no concentration beside the values); in the data active means potentiation above about 50%; inconclusive means mostly about 30% to 49%
Target sequence (P14416 whole entry, looked up): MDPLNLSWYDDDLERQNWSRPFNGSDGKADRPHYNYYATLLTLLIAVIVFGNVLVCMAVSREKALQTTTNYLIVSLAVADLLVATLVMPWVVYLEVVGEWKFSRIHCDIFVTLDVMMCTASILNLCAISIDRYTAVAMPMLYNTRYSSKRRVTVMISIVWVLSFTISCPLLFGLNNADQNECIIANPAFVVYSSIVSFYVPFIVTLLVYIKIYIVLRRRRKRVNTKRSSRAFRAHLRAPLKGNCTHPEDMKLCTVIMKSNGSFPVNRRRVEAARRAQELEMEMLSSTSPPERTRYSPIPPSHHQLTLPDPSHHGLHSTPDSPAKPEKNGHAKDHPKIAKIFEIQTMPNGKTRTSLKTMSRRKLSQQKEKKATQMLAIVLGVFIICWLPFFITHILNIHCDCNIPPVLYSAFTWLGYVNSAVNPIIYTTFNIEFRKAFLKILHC
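D2 cells co-treated with compound plus 50 nM dopamine (EC20) for 90 min at 37 deg C to detect potentiation. Beta-arrestin recruitment was read as enzyme-fragment luminescence after 1 h at ambient temperature. Full response was set by 57 uM dopamine.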
D2 PAM-2 = HTS Assay for Positive Allosteric Modulators of the Human D2 Dopamine Receptor: Primary Screen for Potentiators. AID 485347, 2010. HEK293 T-REx D2, calcium flux, EC20 dopamine potentiation. 340,000 compounds, 0.34% hits. D(2) dopamine receptor (Homo sapiens), P14416. potentiation, % at 10 µM;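 active means potentiation over 3 SD above the plate norm, cut at about 30% in these data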; further: 0% is about no effect
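Calcium flux readout, no-wash dye, 1 read/s. Inducible HEK293 Trex D2 line, overnight 30 C. Compound alone 180 s (agonist flags), then EC20 dopamine, another 180 s to score potentiation.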
D2 ag-1 = HTS Assay for Allosteric Agonists of the Human D2 Dopamine Receptor: Primary Screen for Agonists. D(2) dopamine receptor (Homo sapiens), P14416. HEK293 T-REx D2 cells, calcium flux agonist mode. activation, % at 2 µM. 340,000 compounds, 0.53% hits;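 active means activation over 3 SD above normal in the single-dose calcium agonist read, cut at about 30% in these data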; further: 0% is about no effect
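Tetracycline-induced HEK293 Trex cells with D2 receptor force-coupled to calcium signaling, plated overnight at 30 C and loaded with no-wash calcium dye. Calcium flux read kinetically for 180 s after compound addition; responses flag agonists.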
D2 antag = HTS Assay for Allosteric Antagonists of the Human D2 Dopamine Receptor: Primary Screen for Antagonists. 340,000 compounds, 2% hits. D(2) dopamine receptor (Homo sapiens), P14416. inhibition, % at 10 µM. HEK293 TREx D2 cells, calcium flux, dopamine EC80; in the data active means inhibition above about 30%; inactive means below that, where a call was filed; further: 0% is about no effect
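Read-out: kinetic calcium fluorescence (1 cycle/s) in inducible HEK293 T-REx D2 cells after an EC80 dopamine addition that followed 180 s compound preincubation. Loss of the dopamine response indicates antagonism.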
D2 ag-2 = Beta-Arrestin HTS for Positive Allosteric Modulators of the Human D2 Dopamine Receptor: Agonists; DiscoveRx PathHunter D2 beta-arrestin, luminescence, 90 min; 100% = 57 uM dopamine signal; activation, % (no concentration beside the values); 360,000 compounds, 0.084% hits; D(2) dopamine receptor (Homo sapiens), P14416; in the data active means activation above about 40%; inconclusive means between about 15% and that limit
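DiscoveRx PathHunter D2 beta-arrestin cells (2,100/well) attached overnight, then compound-stimulated 90 min at 37 C in HBSS/10 mM HEPES/0.1% Tween-20 buffer; beta-galactosidase complementation read by luminescence after 1 h at ambient temperature. Dopamine 57 uM final (EC100) as control.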
* = called active by the depositor; ? = inconclusive; / = no result shown.

SMILES	D2 PAM-1	D2 PAM-2	D2 ag-1	D2 antag	D2 ag-2
O=[N+]([O-])c1cccc(OCCN2CCC(Cc3ccccc3)CC2)c1	-26	-20	0	67*	0
Cc1cc(C)cc(OCC(=O)Nc2ccc(S(=O)(=O)Nc3onc(C)c3C)cc2)c1	/	5	-2	/	/
CC(=O)N1CCc2cc(S(=O)(=O)NC(C(=O)Nc3ccc(C)cc3C)C(C)C)ccc21 (stereo not drawn)	/	-5	-1	/	/
CCCCn1cnc2cc(NC(=O)c3cc(OC)c(OC)c(OC)c3)ccc21	/	3	0	/	/
c1ccc(-n2ncc3c(NC4CCCCCC4)ncnc32)cc1	-3	-2	0	46*	-3
CCCC(=O)N(CCN(C(=O)CCC)c1ccccc1)c1ccccc1	-9	31*	1	-9	-1
Cc1nc2sccn2c(=O)c1CCN1CCC(=C(c2ccccc2)c2ccc(F)cc2)CC1	/	-25	2	73*	/
CCN1CCN(C(=O)Nc2ccc(OC)cc2OC)CC1	-5	12	0	49*	3
CC(=O)c1ccc2noc(-c3ccccc3)c2c1	?	22	1	-6	?
COc1cc(C(=O)N2CCC(c3nc4ccccc4o3)CC2)cc(OC)c1OC	/	12	0	/	/
O=c1n(Cc2ccccc2)nc2n1-c1cc(Cl)ccc1OC2	/	-4	1	/	/
Cc1cc(C)nc(NN2C(=O)/C(=C/c3ccc(O)cc3)SC2=S)n1	-18	8	9	45*	-7
CC12CN(Cc3ccccc3)CC(C)(CN(Cc3ccccc3)C1)C2=O	-8	5	1	-9	1
Cc1ccc(OCCCCN2CCc3ccccc3C2)cc1	-26	-12	0	73*	8
O=C(CCN1CCN(C(c2ccccc2)c2ccccc2)CC1)N/N=C/c1ccc(O)cc1	-27	-19	-3	-11	-3
CCOC(=O)c1ccc(NC(=O)CN2C(=O)NC3(CCCCCCC3)C2=O)cc1	1	14	0	38*	2
O=C(Oc1ccc(Br)cc1C(=S)N1CCOCC1)c1ccc([N+](=O)[O-])cc1[N+](=O)[O-]	56*	37*	1	-4	?
COc1ccc(-c2nc(S(=O)(=O)c3ccc(C)cc3)c(NCc3ccccc3)o2)cc1	/	1	-1	/	/
O=C(CSc1ncc(-c2ccc(F)cc2)n1Cc1ccco1)Nc1ccc2c(c1)OCO2	-24	-16	1	37*	-3
CCCCN1C(=O)c2ccc(C(=O)Nc3ccccc3N3CCOCC3)cc2C1=O	-28	7	3	44*	-6
Fc1ccc(-c2noc3ncnc(NCC4CCN(Cc5ccc(Cl)cc5)CC4)c23)cc1	/	/	-2	/	/
COc1cccc(NC(=O)Cn2c(=O)n(Cc3ccc(C(=O)NCc4ccc(C)cc4)cc3)c(=O)c3ccccc32)c1	/	3	0	/	/
C=CCNC(=O)Nc1cc(Cl)ccc1OC	-9	-13	1	38*	-4
CCCCN(C)CCNC(=O)c1cc2c(-c3ccccc3F)nn(C)c2s1	-13	-16	32*	24	3
Cc1nc(N2CCOCC2)[nH]c(=O)c1CCC(C)C	14	1	0	0	-2
SMILES	D2 PAM-1	D2 PAM-2	D2 ag-1	D2 antag	D2 ag-2
O=C(NC12CC3CC(CC(C3)C1)C2)C1CCCN1C(=O)NC1CCCCC1 (stereo not drawn)	-6	14	1	-12	-2
CCN1/C(=C/C=C/c2oc3ccc(-c4ccccc4)cc3[n+]2CC)Oc2ccc(-c3ccccc3)cc21	-24	-26	149*	76*	-6
CCNC(=S)NC1CC2CCCC(C1)N2CCc1ccccc1 (stereo not drawn)	-4	-14	0	-21	-4
CC1Cc2cc(/C(O)=C3/C(=O)C(=O)N(CCCn4ccnc4)C3c3ccc(F)cc3)ccc2O1 (stereo not drawn)	-3	-2	1	44*	-1
Cn1c(=O)c2c(nc(N3CCCCC3)n2C)n(C)c1=O	4	30*	-1	-10	1
COCCCn1c(C)cc(C(=O)COC(=O)CCc2nc3ccccc3c(=O)[nH]2)c1C	1	-2	1	31*	7
COCCN(C(=O)Cc1coc2cc(C)c(C)cc12)c1c(N)n(Cc2ccccc2)c(=O)[nH]c1=O	-6	1	0	4	0
COC(=O)c1ccc(C)c(NC(=O)Cn2cnc3ccccc3c2=O)c1	-1	0	1	35*	0
COc1ccc(Cl)cc1NC(=O)CN(C)C(=O)c1ccc(C)s1	-3	3	0	-1	0
CCOC(=O)c1c(-c2ccc(OC)cc2)oc2ccc(OCC(N)=O)cc12	-3	-7	0	19	?
O=C(NC1CC2CCCC(C1)N2Cc1ccccc1)c1ccc([N+](=O)[O-])cc1 (stereo not drawn)	-4	-25	0	87*	1
Cc1ccc2nc(NC(=O)CSc3nc4c(c(=O)n3C)SC(C)C4)sc2c1 (stereo not drawn)	17	32*	0	-3	4
CCOC(=O)N1CCC(NC(=O)CCCN2C(=O)CSc3ncccc32)CC1	9	5	0	32*	0
CCN1C(=O)c2ccccc2Sc2ccc(C(=O)NCCCN(CC(C)C)CC(C)C)cc21	-11	-11	1	42*	-2
CCOC(=O)C1(C)C=C(Nc2ccc(O)cc2)C(=O)N1c1ccc(O)cc1 (stereo not drawn)	104*	-1	-1	-4	?
CCOC(=O)c1c(NC(=O)CCCOc2ccc(Cl)cc2)sc2c1CCC2	/	1	1	/	/
COc1ccc(C2N(C(=O)C(F)(F)F)C(C)CN2S(=O)(=O)c2ccc(C)cc2)cc1 (stereo not drawn)	-6	-9	1	35*	1
CN(Cc1ccccc1)Cc1c[nH]c2ccccc12	-45	-23	-1	35*	-4
CN1CCN(c2nc(-c3ccccc3Cl)nc3ccccc23)CC1	-23	-15	-1	-15	-9
COc1cccc2sc3cc(C#CC4(O)CCCCC4)ccc3c(=O)c12	10	/	/	/	?
CCOC(=O)c1c(C)n(-c2ccc(C)cc2)c2c(CC(C)=O)c(Br)c(OC)c(O)c12	-4	3	0	-5	-1
COc1ccc2cc(C#N)c(SCC(=O)N3CC(=O)Nc4ccccc43)nc2c1	-8	-7	/	/	-4
CCOc1ccccc1C(=O)N(CCC(=O)OC)c1ccccn1	-16	-10	0	5	0
CCN1CCN(c2nnc(-n3cccc3C(=O)Nc3cccc(OC)c3)s2)CC1	/	-3	0	/	/
CCOc1ccccc1C(=O)NC1CC2CCCC(C1)N2C1CC1 (stereo not drawn)	-31	-24	-1	7	-6
CN1CCN(CCC(=O)Nc2cccc(Br)c2)CC1	-11	-14	0	7	-1

Bioassay records (PubChem BioAssay)
